Screen size: about 5,500 compounds; about 2,000 (36%) were called active. Inconclusive results (about 18%) are left out. Cut-off read from the data, not from the text of the source: active = normalized growth mostly below about 0.91 (no sharp cut-off); inconclusive = no clear call, values can overlap the other calls; inactive = mostly above about 0.92. Some of the results follow.
Experiment: chemical genetic growth profiling, strain panel (AID 1159580);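 note: tested at 20 µM; growth read once vehicle control cultures reached saturation at 30 °C; 1 = growth at the plate median or of vehicle wells; lower values mean less growth of the strain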
Details: S. cerevisiae deletion strains, growth OD

Measured: normalized growth

CC(=O)O[C@H]1CCC2(C)C3=C(CCC2C1(C)C)[C@]1(C)CCC(C(C)CCC=C(C)C)[C@@]1(C)CC3 (stereo not given in full)
inactive: locus YAL021C, strain ccr4, stronger effect = lower value 1.05 | locus YAL026C, strain drs2, stronger effect = lower value 0.971 | locus YAL030W, strain snc1, stronger effect = lower value 0.996 | locus YBL061C, strain skt5, stronger effect = lower value 0.99 | locus YBR009C, strain hhf1, stronger effect = lower value 0.998 | locus YBR023C, strain chs3, stronger effect = lower value 0.984 | locus YBR171W, strain sec66, stronger effect = lower value 0.994 | locus YBR231C, strain swc5, stronger effect = lower value 0.961 | locus YBR279W, strain paf1, stronger effect = lower value 0.996 | locus YCL011C, strain gbp2, stronger effect = lower value 1.01 | locus YCL016C, strain dcc1, stronger effect = lower value 1.01 | locus YCL061C, strain MRC1, stronger effect = lower value 0.995 | locus YCL069W, strain vba3, stronger effect = lower value 0.999 | locus YCR088W, strain abp1, stronger effect = lower value 1 | locus YDL005C, strain med2, stronger effect = lower value 0.983 | locus YDL040C, strain nat1, stronger effect = lower value 0.991 | locus YDR001C, strain nth1, stronger effect = lower value 1.01 | locus YDR069C, strain doa4, stronger effect = lower value 0.966 | locus YDR137W, strain rgp1, stronger effect = lower value 0.957 | locus YDR159W, strain sac3, stronger effect = lower value 0.965 | locus YDR195W, strain ref2 0.958 | locus YDR297W, strain sur2, stronger effect = lower value 0.993 | locus YDR334W, strain swr1, stronger effect = lower value 1 | locus YDR335W, strain msn5, stronger effect = lower value 1.01 | locus YDR392W, strain spt3, stronger effect = lower value 0.979 | locus YEL003W, strain gim4, stronger effect = lower value 0.969 | locus YEL037C, strain rad23, stronger effect = lower value 0.999 | locus YEL061C, strain CIN8 (second series), stronger effect = lower value 1.01 | locus YER015W, strain faa2, stronger effect = lower value 0.996 | locus YER016W, strain bim1, stronger effect = lower value 0.995 | locus YER111C, strain swi4, stronger effect = lower value 0.986 | locus YER155C, strain BEM2 (second series), stronger effect = lower value 1.02 | locus YFR010W, strain ubp6, stronger effect = lower value 0.97 | locus YGL167C, strain pmr1, stronger effect = lower value 0.99 | locus YGL173C, strain kem1, stronger effect = lower value 0.971 | locus YGL227W, strain vid30, stronger effect = lower value 0.996 | locus YGL240W, strain doc1, stronger effect = lower value 0.988 | locus YGL253W, strain hxk2, stronger effect = lower value 0.933 | locus YHR013C, strain ard1, stronger effect = lower value 1.02 | locus YHR027C, strain rpn1, stronger effect = lower value 0.993 | locus YHR030C, strain SLT2, stronger effect = lower value 0.968 | locus YHR079C, strain IRE1, stronger effect = lower value 0.994 | locus YHR142W, strain chs7, stronger effect = lower value 0.994 | locus YJL092W, strain hpr5, stronger effect = lower value 0.996 | locus YJL095W, strain BCK1 (second series), stronger effect = lower value 0.999 | locus YJL095W, strain BCK1, stronger effect = lower value 0.956 | locus YJL115W, strain asf1, stronger effect = lower value 0.987 | locus YJL129C, strain trk1, stronger effect = lower value 0.977 | locus YJL154C, strain vps35, stronger effect = lower value 0.999 | locus YJL164C, strain tpk1, stronger effect = lower value 1.03 | locus YJL166W, strain qcr8, stronger effect = lower value 0.98 | locus YJL187C, strain SWE1, stronger effect = lower value 0.997 | locus YJR066W, strain TOR1, stronger effect = lower value 0.937 | locus YKL160W, strain elf1, stronger effect = lower value 1.03 | locus YKR026C, strain gcn3, stronger effect = lower value 0.992 | locus YKR091W, strain srl3, stronger effect = lower value 1 | locus YLL001W, strain dnm1, stronger effect = lower value 0.958 | locus YLL026W, stronger effect = lower value 1 | locus YLL041C, strain sdh2, stronger effect = lower value 1 | locus YLR027C, strain aat2, stronger effect = lower value 1 | locus YLR113W, strain HOG1, stronger effect = lower value 0.957 | locus YLR221C, strain rsa3, stronger effect = lower value 0.98 | locus YLR258W, strain gsy2, stronger effect = lower value 0.999 | locus YLR262C, strain YPT6 (second series), stronger effect = lower value 0.951 | locus YLR320W, strain mms22, stronger effect = lower value 0.995 | locus YLR342W, strain FKS1, stronger effect = lower value 1 | locus YLR357W, strain rsc2, stronger effect = lower value 0.996 | locus YLR370C, strain arc18, stronger effect = lower value 0.988 | locus YLR384C, strain iki3, stronger effect = lower value 0.968 | locus YML120C, strain ndi1, stronger effect = lower value 1.01 | locus YMR058W, strain fet3, stronger effect = lower value 0.975 | locus YMR125W, strain sto1, stronger effect = lower value 1.02 | locus YMR129W, stronger effect = lower value 1 | locus YMR205C, strain PFK2, stronger effect = lower value 1.03 | locus YMR231W, strain pep5, stronger effect = lower value 0.983 | locus YNL071W, strain lat1, stronger effect = lower value 1.04 | locus YNL183C, strain NPR1, stronger effect = lower value 0.896 | locus YNL209W, strain ssb2, stronger effect = lower value 1.01 | locus YNL248C, strain rpa49, stronger effect = lower value 0.97 | locus YNL322C, strain KRE1 (second series), stronger effect = lower value 0.978 | locus YNR049C, strain mso1, stronger effect = lower value 0.988 | locus YOR001W, strain rrp6, stronger effect = lower value 0.923 | locus YOR070C, strain gyp1, stronger effect = lower value 1 | locus YOR080W, strain dia2, stronger effect = lower value 0.969 | locus YOR083W, strain WHI5, stronger effect = lower value 1.02 | locus YOR106W, strain vam3, stronger effect = lower value 1.02 | locus YOR231W, strain MKK1, stronger effect = lower value 0.969 | locus YOR265W, strain rbl2, stronger effect = lower value 1.01 | locus YOR270C, strain vph1, stronger effect = lower value 0.814 | locus YOR290C, strain snf2, stronger effect = lower value 1.02 | locus YPL051W, strain arl3, stronger effect = lower value 0.989 | locus YPL078C, strain atp4, stronger effect = lower value 1.04 | locus YPL106C, strain sse1, stronger effect = lower value 1.09 | locus YPL240C, strain hsp82, stronger effect = lower value 0.994 | locus YPL256C, strain CLN2, stronger effect = lower value 0.979

— PubChem BioAssay AID1159580 (chemical genetic matrix, 2015)
